The results in this text go back to the OligoGym collection.
Further: reference of the scale not given here.

In the experiment the target is ASCL1. The experiment in a line: pooled miR-30 sensor sort-seq; sequence = guide strand. To be noted: shRNA.
For the sequence TTTGCAGCGCATCAGTTCGGGC, the sensor-assay potency score (higher = more potent) was -1.5. In the case of TTGCTTGGGCGCTGACTTGTGA it was -0.493; in that of TTTGAGTTTGGACAGTAGCTGC, -0.582; in that of TTGACCAACTTGACGCGGTTGC, 0.134. To TGTCGCTTGACTTGCTTGGGCG belongs -1.29. TACTCATCTTCTTGTTGGCCGC: the sensor-assay potency score (higher = more potent) is -0.58.

As for TAAACCAATGTCTACAGCTTAT, the sensor-assay potency score (higher = more potent) is -1.49. To TTGCGCTCGCGCTCGTTGCGGC belongs -0.896. To TATAAAGTAAGACACATTGGTG belongs -0.186; to TTACTCATCTTCTTGTTGGCCG, 0.746. In the case of TACATTAACAACATTTCTATAA it was -1.04; in that of TTGAACAGTATTTAATAACATC, -1.14; in that of TAATACATTAACAACATTTCTA, 0.433.

The sequence ATGGAGTTCAAGTCGTTGGAGT registered a sensor-assay potency score (higher = more potent) of -1.08.

As for ATGCTCGTCCAGCAGCTGCTGC, the sensor-assay potency score (higher = more potent) is -1.67.

Consider TTGGGCGCTGACTTGTGACCGC, for which the sensor-assay potency score (higher = more potent) is -0.646.
